Most compounds without a hit are left out; they make up all but 9.4% or so of the library.
SMN2 splice up – SMN2 splice variant enhancement; AID 1458; Potency, µM (titrated, usually from 46.1 µM), inactives show top-dose activity change, positive = activation, most hits filed as activators; HEK293 SMN2-luciferase splicing reporter, luminescence, 30-36 h; 2.8% of 210,000 active; further: % of control where 0% means no effect; nearly all actives have a fitted effect of over 55% in size
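qHTS luciferase splicing reporter: luminescence rises when SMN2 exon 7 is included in transfected HEK293 cells. Compound exposure lasted 30-36 h at 37C, with 4.5 mM final sodium butyrate as control, followed by a ONE-Glo read.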
ELG1 genotoxic – induces genotoxicity in HEK293T cells with luciferase-tagged ELG1; Potency, µM (titrated, usually from 46 µM), without a hit: at the highest dose activity change, positive = activation, usual class: activators; HEK293T ELG1-luciferase reporter, luminescence, 16 h; AID 504466; 1.3% of 330,000 active; further: % of control where 0% means no effect; nearly all actives have a fitted effect of over 60% in size
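After overnight (16 hr) compound treatment at 37 °C, ELG1-luciferase HEK293T cells were lysed with ONE-Glo; luminescence quantified 30 min later at room temperature.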
NPC1 prom act – activates the NPC1 promoter | Huh7 NPC1 promoter luciferase reporter, 24 h | Potency, µM (highest dose often 9.22 µM), inactives show top-dose activation, hits mostly activators | 2.4% of 320,000 active | AID 485313; further: % of control where 0% means no effect; nearly all actives have a fitted effect of over 60% in size
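Luminescence from an NPC1 promoter-driven luciferase reporter in stably transfected Huh7 cells was measured after 24 h compound treatment at 37 °C, followed by 10 min ambient incubation with luciferase detection reagent.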
FLuc counter – firefly luciferase modulation, counter-screen for miR-21 project; P08659; purified FLuc, Km substrates, luminescence inhibition; Potency, µM (titrated, usually from 57.5 µM), inactives show top-dose activity change, negative = inhibition, most hits filed as inhibitors; 6.9% of 360,000 active;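 further: plate controls were vehicle for no effect and reference inhibitor for full effect; nearly all actives have a fitted effect of over 55% in size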
Target sequence (P08659 whole entry, looked up): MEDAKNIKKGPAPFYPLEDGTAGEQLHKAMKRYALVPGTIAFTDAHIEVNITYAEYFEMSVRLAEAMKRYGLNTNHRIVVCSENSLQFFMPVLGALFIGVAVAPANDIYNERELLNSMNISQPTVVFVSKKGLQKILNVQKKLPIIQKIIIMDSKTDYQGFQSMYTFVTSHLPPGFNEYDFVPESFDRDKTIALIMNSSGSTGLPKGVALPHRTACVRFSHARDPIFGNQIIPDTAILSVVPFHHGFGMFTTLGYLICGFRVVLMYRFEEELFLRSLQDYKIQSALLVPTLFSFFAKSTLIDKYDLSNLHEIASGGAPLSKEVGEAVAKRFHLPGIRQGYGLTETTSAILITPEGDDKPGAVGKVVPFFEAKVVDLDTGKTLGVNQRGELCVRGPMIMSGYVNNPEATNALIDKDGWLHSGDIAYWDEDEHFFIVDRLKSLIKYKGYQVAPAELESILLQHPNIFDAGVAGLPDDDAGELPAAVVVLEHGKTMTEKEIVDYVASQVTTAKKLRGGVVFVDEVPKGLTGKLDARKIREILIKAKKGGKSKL
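Purified P. pyralis luciferase (10nM final) with 10uM D-luciferin and 10uM ATP (Km levels) in 50mM Tris acetate pH 7.5, 10mM Mg acetate, 0.01% Tween-20, 0.05% BSA; qHTS 6-point titration, ~60 µM downward; luminescence read.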
Rab9 prom act – activates the Rab9 promoter. Huh7 Rab9 promoter-luciferase reporter, luminescence, 24 h. Potency, µM (doses to about 9.22 µM), for the others: top-dose activation, negative = inhibition, usual class: activators. 2.8% of 320,000 active. AID 485297; further: % of control where 0% means no effect; nearly all actives have a fitted effect of over 60% in size
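Huh7 cells stably carrying Rab9 promoter–luciferase reporter, plated 1500 cells/well, compound added after 2 h and incubated 24 h at 37 °C; luciferase luminescence then read after 10 min with detection reagent.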
ELG1 repair inh – ELG1-dependent DNA repair inhibition; HEK293T ELG1-luciferase reporter, luminescence, 16 h; DNA damage induced by 5-fluorouridine; Potency, µM (doses to about 46.1 µM), for the others: top-dose activity change, negative = inhibition, usual class: inhibitors; 2.3% of 330,000 active; AID 504467; further: on the % scale 0 is the no-effect control and ±100 the full control effect; nearly all actives have a fitted effect of over 55% in size
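DMSO vehicle served as the neutral condition. Each well held 2,000 cells given 5-fluorouridine plus compound; after 16 hr at 37 °C/5% CO2, ONE-Glo was added and luciferase measured 30 min later.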
* hit, by the source's call; [ ] = remark or other dose. The call rests on the fitted dose curve; in most records, active means well fitted curve in the direction sought with a large enough effect; inconclusive means small, poorly fitted or top-dose-only effect, or another doubt; inactive means no such curve, though single readings can be large; an effect the other way counts as inactive or inconclusive. Potency means the concentration at half of the fitted maximal effect.

Results for O=C(NCc1cccs1)c1ccc(N2CCCCC2)nc1 ?
SMN2 splice up: inconclusive; FLuc counter: 21µM*

Results for Cc1c(OCC(=O)Nc2cccnc2)ccc2c3c(c(=O)oc12)CCC3 ?
ELG1 genotoxic: 13%; NPC1 prom act: 30%; FLuc counter: 19µM*; Rab9 prom act: 28%; ELG1 repair inh: inconclusive

How did O=[N+]([O-])c1ccc(O)c(N=Cc2sc3ccccc3c2O)c1 do in these assays?
SMN2 splice up: -77%; ELG1 genotoxic: 13%; NPC1 prom act: 15%; FLuc counter: 11µM*; Rab9 prom act: -17%; ELG1 repair inh: 0%

What do the screens show for `C(/C=C\c1ccccc1)=Nc1ccc2c(c1)Cc1ccccc1-2`?
SMN2 splice up: 0%[9.22 µM]

How did COCCNC(=S)NNC(=O)c1cc(C2CC2)nc2ccccc12 do in these assays?
ELG1 genotoxic: 1%; NPC1 prom act: -7%; FLuc counter: 12µM*; Rab9 prom act: -8%; ELG1 repair inh: 3%

Results for C=CCNC(=O)c1ccc(OC2CCN(S(=O)(=O)N(C)C)CC2)cc1 ?
ELG1 genotoxic: 14%; NPC1 prom act: 16%; FLuc counter: 17µM*; Rab9 prom act: inconclusive; ELG1 repair inh: 15%

Results for CC(C)c1ccc(OCC(=O)N(Cc2cccs2)C2CCS(=O)(=O)C2)cc1 (centres undefined) ?
SMN2 splice up: -14%; FLuc counter: -2%

How did O=C(Nc1ccc2ccccc2n1)c1ccccc1Br do in these assays?
ELG1 genotoxic: inconclusive; NPC1 prom act: inconclusive; FLuc counter: 3.4µM*; Rab9 prom act: 3.5µM*; ELG1 repair inh: inconclusive

What do the screens show for `Nc1nnc(-c2ccccc2[N+](=O)[O-])o1`?
SMN2 splice up: -1%; ELG1 genotoxic: 2%; NPC1 prom act: -1%; FLuc counter: -8%; Rab9 prom act: -5%; ELG1 repair inh: 22%

What do the screens show for `Cc1ccc2nc(COc3ccccc3NC(=O)c3ccc(F)cc3)cc(=O)n2c1`?
FLuc counter: -7%

Results for CCOC(=O)N1CCN(C(=O)c2cnn3c(C(F)(F)F)cc(-c4cccs4)nc23)CC1 ?
SMN2 splice up: -3%; ELG1 genotoxic: -9%; NPC1 prom act: -7%; FLuc counter: -1%; Rab9 prom act: -2%; ELG1 repair inh: 6.5µM*

Results for CSc1nn(Cc2ccc(F)cc2)c(N)c1S(=O)(=O)c1ccc(Cl)cc1 ?
FLuc counter: 3%

How did O=C(NCC1CCCO1)c1sc2ccccc2c1Cl (centres undefined) do in these assays?
SMN2 splice up: 13µM*; ELG1 genotoxic: inconclusive; NPC1 prom act: inconclusive; FLuc counter: 19µM*; Rab9 prom act: inconclusive; ELG1 repair inh: inconclusive

What do the screens show for `CCOc1ccc(CC(=O)Nc2cccc(-c3nc4cccnc4s3)c2C)cc1`?
FLuc counter: 1%

How did O=C1CCc2ccc(NS(=O)(=O)c3ccc(F)cc3)cc2N1 do in these assays?
SMN2 splice up: inconclusive; ELG1 genotoxic: 18µM*; NPC1 prom act: 0%; FLuc counter: -5%; Rab9 prom act: 13%; ELG1 repair inh: inconclusive

Results for CN1CCN(c2ncc3c(n2)CCN(Cc2ccccc2Cl)C3)CC1 ?
FLuc counter: -6%

How did O=C(N/N=C/c1ccoc1)c1cc(Br)ccc1O do in these assays?
ELG1 genotoxic: 10%; NPC1 prom act: 0%; FLuc counter: 3µM*; Rab9 prom act: 3%; ELG1 repair inh: 28%

Results for CCOc1cccc2sc(=NC(=O)c3ccco3)n(CC(=O)OC)c12 ?
ELG1 genotoxic: -12%; NPC1 prom act: -4%; FLuc counter: -9%; Rab9 prom act: -3%; ELG1 repair inh: inconclusive

Results for CC(=O)Nc1cccc(-c2csc(N)n2)c1 ?
SMN2 splice up: -8%; ELG1 genotoxic: 4%; NPC1 prom act: 4%; FLuc counter: -18%; Rab9 prom act: 0%; ELG1 repair inh: 16%

What do the screens show for `Cc1cc(O)c(/C=N/Nc2ccc(F)cc2)c(=O)o1`?
SMN2 splice up: -36%; ELG1 genotoxic: 8%; NPC1 prom act: 3%; FLuc counter: 13µM*; Rab9 prom act: -5%; ELG1 repair inh: inconclusive

Results for Cc1nc2ccc(S(=O)(=O)N(CC(=O)Nc3cccc(C)c3C)Cc3ccccc3)cc2s1 ?
FLuc counter: 1%

Results for CCc1ccccc1N(C)S(=O)(=O)c1ccc2c(c1)C(C)(C)C(=O)N2C ?
FLuc counter: 2%

What do the screens show for `CCOC(=O)c1sc2nc3c(SCCC#N)cc(C(=O)c4cc(F)ccc4O)cn3c(=O)c2c1C`?
SMN2 splice up: -40%; ELG1 genotoxic: -5%; NPC1 prom act: 0%; FLuc counter: -1%; Rab9 prom act: -8%; ELG1 repair inh: -16%

How did CCCCNC(=O)Nc1nnc(-c2ccc(OCC)cc2)o1 do in these assays?
SMN2 splice up: -13%; ELG1 genotoxic: 0%; NPC1 prom act: 5%; FLuc counter: 0%; Rab9 prom act: 19%; ELG1 repair inh: 4%

How did COc1ccccc1CNc1cc(-c2ccccc2)nc2nncn12 do in these assays?
SMN2 splice up: -14%; FLuc counter: -16%

What do the screens show for `C=CCN=C(NC#N)SCC(=O)c1cccc(OC)c1`?
SMN2 splice up: inconclusive; ELG1 genotoxic: 6%; NPC1 prom act: 3.5µM*; FLuc counter: inconclusive; Rab9 prom act: inconclusive; ELG1 repair inh: inconclusive

What do the screens show for `COc1ccc(CN2COc3ccc4c(-c5ccc(OC)cc5)cc(=O)oc4c3C2)cc1`?
SMN2 splice up: -7%; FLuc counter: 0%

Results for O=c1c(N=Nc2ccc(O)cc2)c(-c2ccccc2)[nH]n1-c1ccc([N+](=O)[O-])cc1 ?
SMN2 splice up: -89%; ELG1 genotoxic: -5%; NPC1 prom act: -18%; FLuc counter: 1%; Rab9 prom act: 11%; ELG1 repair inh: 0%

How did Clc1ccc(CSc2snnc2-c2ccccc2)cc1 do in these assays?
SMN2 splice up: -12%; ELG1 genotoxic: 13%; NPC1 prom act: 1%; FLuc counter: -17%; Rab9 prom act: 15%; ELG1 repair inh: 29%

What do the screens show for `Cc1ccc(OCCn2nnc3sc4c(c3c2=O)CCC(C(C)(C)C)C4)cc1` (centres undefined)?
SMN2 splice up: -6%; FLuc counter: -7%
